# Values of other authors in PubChem BioAssay AID977610.
# The campaign covered roughly 3,600 compounds. About 3,600 (100%) were called active. No cut-off is given here; in the data, nearly all actives have Ki up to about 18000 µM. The set was probably picked from earlier hits. Some of the results follow. Numbered stars: 1 amine (or outer) side, 2 acyl side, 3 side chain; on linkers, the order of the positions; unused ones are H or OH. Square brackets hold non-standard residues; d marks the D form. Peptide text beside a SMILES is read from it. * marks the point of attachment. Orn(CH(NH2)2) = NC(N)NCCC[C@H](N)C(=O)O; X2 = O=C([C@H]1CCC[C@@H]1N[*:1])[*:2]; X1 = N[C@H]1CNC[C@@H]1C(=O)*; β3hL = CC(C)C[C@H](N)CC(=O)O
# Experiment: PubChem AID 977610
# Settings: PDB protein-ligand complexes, literature Ki
smiles,measurement,setting,value
CC(C)Nc1cc(=O)n(-c2ccccc2)nc1-c1ncn[nH]1,Ki,"protein: MEMBRANE PRIMARY AMINE OXIDASE, PDB entry 4btx",0.29 µM (active)
c1ccc(-c2nc(N3CCOCC3)c3sccc3n2)cc1,Ki,"protein: 3-OXOACYL-[ACYL-CARRIER-PROTEIN] REDUCTASE FABG, PDB entry 4bny",0.08 µM (active)
O=C(O)C1=C[C@H]2OCC=C[C@@](O)(C1)[C@H]2O,Ki,"protein: SHIKIMATE KINASE, PDB entry 4bqs",62 µM (active)
O=C(O)CCc1cccc(C(=O)O)c1,Ki,"protein: FKBO, PDB entry 4bps",1020 µM (active)
CCC1(CC)C[C@@H](C(=O)NCc2ccc(C(N)N)cc2)n2c1c(Cl)nc(NC1CCC1)c2=O,Ki,"protein: Factor VII heavy chain & Factor VII light chain, PDB entry 4isi",0.0073 µM (active)
O=C(O)C(=O)Nc1sc2c(c1C(=O)O)CCSC2,Ki,"protein: human protein-tyrosine phosphatases 1B, PTP-1B, PDB entry 1gfy",8.32 µM (active)
C[C@H](NC(=O)NC1C2CC3CC(C2)CC1C3)C(=O)N1CC[C@H](c2ccccc2Cl)N1c1ccccc1F (some centres not stated),Ki,"protein: rat neurolysin, PDB entry 4fxy",0.029 µM (active)
Cc1nc2cc(OCc3ccc4ccccc4n3)ccc2s1,Ki,"protein: PDE10A2, PDB entry 4mse",0.69 µM (active)
c1cnc2cc(OCc3ccc4ccccc4n3)ccc2c1,Ki,"protein: PDE10A2, PDB entry 4msc",1.1 µM (active)
O=c1[nH]c(=O)n([C@H]2C[C@H](O)[C@@H](CO[P+](O)(O)O)O2)cc1F,Ki,"protein: human Thymidylate synthase (TS) R163K, PDB entry 3h9k",0.014 µM (active)
O=c1[nH]c(=O)n([C@@H]2O[C@H](CO[P+](O)(O)O)[C@@H](O)[C@H]2O)cc1F,Ki,"protein: Mt orotidine 5'-monophosphate decarboxylase (OMPDC) D70G mutant, PDB entry 3g1v",645 µM (active)
Nc1ncnc2c1ncn2[C@@H]1O[C@H](CO[P+](O)(O)O[P+](O)(O)N[P+](O)(O)O)[C@@H](O)[C@H]1O,Ki,"protein: ATP-BINDING CASSETTE SUB-FAMILY B MEMBER 10, PDB entry 4ayw",100 µM (active)
Nc1ncnc2c1ncn2[C@@H]1O[C@H](COS(=O)(=O)NC(=O)[C@@H](N)CO)[C@@H](O)[C@H]1O,Ki,"protein: Threonine--tRNA ligase, mitochondrial, PDB entry 4eo4",0.45 µM (active)
Nc1ncnc2c1ncn2[C@@H]1O[C@H](COP(=O)(O)OP(=O)(O)NP(=O)(O)O)[C@@H](O)[C@H]1O,Ki,"protein: Lipid A export ATP-binding/permease protein msbA, PDB entry 3B5Y",10 µM (active)
Nc1ncnc2c1ncn2[C@@H]1O[C@H](CO[P+](O)(O)O[P+](O)(O)O[P+](O)(O)O)[C@@H](O)[C@H]1O,Ki,"protein: 6-phosphofructokinase isozyme 2, PDB entry 3umo",129 µM (active)
same,Ki,"protein: 6-phosphofructokinase isozyme 2, PDB entry 3ump",1030 µM (active)
Nc1ncnc2c1ncn2[C@@H]1O[C@H](CO[P+](O)(O)O)[C@@H](O)[C@H]1O[P+](O)(O)O,Ki,"protein: Aspartate-semialdehyde dehydrogenase ASADH, PDB entry 4r3w",1000 µM (active)
Nc1ncnc2c1ncn2[C@@H]1O[C@H](CO[P+](O)(O)OCC=CCC[C@@H]2SC[C@@H]3NC(=O)N[C@@H]32)[C@@H](O)[C@H]1O,Ki,"protein: Biotin-[acetyl-CoA-carboxylase] ligase, PDB entry 4dq2",0.03 µM (active)
Cc1ccc2oc(=O)n(CCCCn3cc(CCCCC[C@@H]4SC[C@@H]5NC(=O)N[C@@H]54)nn3)c2c1,Ki,"protein: Biotin ligase, PDB entry 3v7s",0.09 µM (active)
Nc1ncnc2c1ncn2[C@@H]1O[C@H](CO[P+](O)(O)O[P+](O)(O)C[P+](O)(O)O)[C@@H](O)[C@H]1O,Ki,"protein: ATP-BINDING CASSETTE SUB-FAMILY B MEMBER 10, PDB entry 4ayx",200 µM (active)
same,Ki,"protein: ATP-BINDING CASSETTE SUB-FAMILY B MEMBER 10 MITOCHONDRIAL, PDB entry 4ayt",200 µM (active)
CC1(C)O[C@@H]2[C@H](O1)[C@@H](Cn1cc(CCCCC[C@@H]3SC[C@@H]4NC(=O)N[C@@H]43)nn1)O[C@H]2n1cnc2c(N)ncnc21,Ki,"protein: Biotin ligase, PDB entry 3v7c",1.83 µM (active)
O[C@@H]1[C@H](O)[C@@H](CO[P+](O)(O)O)O[C@H]1n1cnc2c(-c3ccc4ccccc4c3)ncnc21,Ki,"protein: 2'-deoxynucleoside 5'-phosphate N-hydrolase 1 DNPH1, PDB entry 4p5e",2.8 µM (active)
same,Ki,"protein: 2'-deoxynucleoside 5'-phosphate N-hydrolase 1 DNPH1, PDB entry 4p5d",1.5 µM (active)
O=C(N[C@@H](CCCCNC(=O)c1ccc(I)cc1)C(=O)O)N[C@H](C(=O)O)c1ccc(O)cc1,Ki,"protein: Glutamate carboxypeptidase 2 GCPII, PDB entry 4oc5",0.085 µM (active)
O=C(N[C@@H](CCCCNC(=O)c1ccc(I)cc1)C(=O)O)N[C@@H](C[C@H]1CO1)C(=O)O,Ki,"protein: Glutamate carboxypeptidase 2 GCPII, PDB entry 4oc1",0.254 µM (active)
O=C(N[C@@H](CCCCNC(=O)c1ccc(I)cc1)C(=O)O)N[C@@H](Cc1ccco1)C(=O)O,Ki,"protein: Glutamate carboxypeptidase 2 GCPII, PDB entry 4oc3",0.0053 µM (active)
O=C(N[C@@H](CCCCNC(=O)c1ccc(I)cc1)C(=O)O)N[C@@H](Cc1ccncc1)C(=O)O,Ki,"protein: Glutamate carboxypeptidase 2 GCPII, PDB entry 4oc4",0.105 µM (active)
C#CC[C@H](NC(=O)N[C@@H](CCCCNC(=O)c1ccc(I)cc1)C(=O)O)C(=O)O,Ki,"protein: Glutamate carboxypeptidase 2 GCPII, PDB entry 4oc2",0.0053 µM (active)
O=C(N[C@@H](CCCCNC(=O)c1ccc(I)cc1)C(=O)O)NC1(C(=O)O)CC1,Ki,"protein: Glutamate carboxypeptidase 2 GCPII, PDB entry 4oc0",0.318 µM (active)
CC(C)C[C@@H](CC(=O)NCC(=O)N[C@@H](CC(=O)O)C(=O)N[C@@H](C)C(=O)N[C@@H](Cc1ccccc1)C(=O)N[C@@H](CC(N)=O)C(=O)N[C@@H](CCCNC(N)N)C(N)=O)NC(=O)[C@H](CCCCN)NC(=O)[C@H]1CCC[C@@H]1NC(=O)[C@H](CC(C)C)NC(=O)[C@H]1CCC[C@@H]1NC(=O)[C@H](CCCNC(N)N)NC(=O)[C@H]1CCC[C@@H]1NC(=O)[C@H](C)NC(=O)[C@H]1CNC[C@@H]1N (X1-A[X2][Orn(CH(NH2)2)][X2]L[X2]K[β3hL]GDAFN[Orn(CH(NH2)2)]-NH2),Ki,"protein: Apoptosis regulator Bcl-XL, PDB entry 3fdm",0.002 µM (active)
CC[C@H](C)[C@H](NC(=O)[C@H](CCCCN)NC(=O)[C@@H]1CCCN1C(=O)[C@@H](N)CCCNC(N)N)C(=O)N1CCC[C@H]1C(=O)N1CCC[C@H]1C(=O)O (H-[Orn(CH(NH2)2)]PKIPP-OH),Ki,"protein: ANGIOTENSIN-CONVERTING ENZYME, ANCE, PDB entry 4aa2",107 µM (active)
CSCC[C@H](NC(=O)[C@H](CC(C)C)NC(=O)CNC(=O)[C@H](Cc1ccccc1)NC(=O)[C@H](Cc1ccccc1)NC(=O)[C@H](CCC(N)=O)NC(=O)[C@H](CCC(N)=O)NC(=O)[C@@H]1CCCN1C(=O)[C@H](CCCCN)NC(=O)[C@@H]1CCCN1C(=O)[C@@H](N)CCCNC(N)N)C(=O)O,Ki,"protein: Substance-P receptor, PDB entry 2ks9",9020 µM (active)
same,Ki,"protein: Substance-P receptor, PDB entry 2ksa",871 µM (active)
same,Ki,"protein: Substance-P receptor, PDB entry 2ksb",754 µM (active)
CSCC[C@H](NC(=O)[C@H](CC(C)C)NC(=O)[C@H](CC(C)C)NC(=O)[C@@H]1CCCN1C(=O)[C@@H](N)Cc1cnc[nH]1)C(=O)N[C@@H](CCCNC(N)N)C(=O)N[C@@H](CC(C)C)C(=O)N[C@@H](CC(C)C)C(=O)N[C@@H](Cc1cnc[nH]1)C(=O)N[C@@H](Cc1cnc[nH]1)C(=O)N1CCC[C@H]1C(=O)N[C@@H](CO)C(=O)O (H-HPLLM[Orn(CH(NH2)2)]LLHHPS-OH),Ki,"protein: Estrogen receptor beta, PDB entry 4j26",3.64 µM (active)
